Inconclusive results are not listed. Calls of active or inactive are those of the source. Rule for the calls, unless noted: active = hit-call score of the fitted dose curve at least 0.9, where 1 is the maximum; inactive = score below 0.9.
What was measured:
[1] = molecular target: Estrogen receptor (Homo sapiens) (UniProt P03372); test: OT_ERa_GFPERaERE_0480: Odyssey Thera (OT) 8-hour HeLa Transcription Induction Assay for Estrogen Receptor (AID 2283381)
How it was run: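 An 8 h HeLa transcription-induction format with a GFP reporter under ERE control, read by fluorescence microscopy; single endpoint fitted positively with DMSO as baseline.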

[2] = molecular target: Estrogen receptor (Homo sapiens) (UniProt P03372); test: OT_ERa_GFPERaERE_0120: Odyssey Thera (OT) 2-hour HeLa Transcription Induction Assay for Estrogen Receptor (AID 2283382; active = hit-call score of the fitted dose curve at least 0.9, where 1 is the maximum)
How it was run: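 Two-hour compound treatment of HeLa cells preceded microscopy imaging of an inducible fluorescent reporter. Image-based quantification gave one endpoint, analysed for signal increase relative to DMSO controls.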

[3] = molecular target: Bile acid receptor (Homo sapiens) (UniProt Q96RI1); test: OT_FXR_FXRSRC1_0480: Odyssey Thera (OT) 8-hour HEK293T Protein-Complementation Assay for Farnesoid X receptor/SRC-1 Co-activator (AID 2283383; active = hit-call score of the fitted dose curve at least 0.9, where 1 is the maximum)
How it was run: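 Readings were taken 8 h after dosing HEK293T cells in a split-reporter complementation format pairing FXR with SRC-1. Increased fluorescence relative to DMSO-treated wells defined activity.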

[4] = molecular target: Peroxisome proliferator-activated receptor gamma (Homo sapiens) (UniProt P37231); test: OT_PPARg_PPARgSRC1_0480: Odyssey Thera (OT) 8-hour Protein-Complementation Assay for Peroxisome Proliferator-activated Receptor Gamma / SRC-1 Co-activator (AID 2283387; active = hit-call score of the fitted dose curve at least 0.9, where 1 is the maximum)
How it was run: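 Protein-fragment complementation in HEK293T: Venus YFP halves (residues 1-158, 159-239, mutated to IFP1/IFP2) fused to PPARg/SRC-1. 8 h exposure; N/C ratio at 488 nm; DMSO negative control.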

[5] = molecular target: Peroxisome proliferator-activated receptor gamma (Homo sapiens) (UniProt P37231); test: OT_PPARg_PPARgSRC1_1440: Odyssey Thera (OT) 24-hour Protein-Complementation Assay for Peroxisome Proliferator-activated Receptor Gamma/ SRC-1 Co-activator (AID 2283388; active = hit-call score of the fitted dose curve at least 0.9, where 1 is the maximum)
How it was run: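 HEK293T cells transiently transfected with PPARg and SRC-1 fused via (Gly4Ser)2 linker to split Venus YFP fragments (IFP1/IFP2) were dosed 24 h; fixed, Draq5-stained, imaged at 488/635 nm; nuclear/cytoplasmic fluorescence ratio scored versus DMSO baseline, gain-of-signal.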

[6] = molecular target: Retinoic acid receptor RXR-alpha (Homo sapiens) (UniProt P19793); test: OT_NURR1_NURR1RXRa_0480: Odyssey Thera (OT) 8-hour HEK293T Protein Complementation Assay for Nurr1/retinoid X receptor (RXR) (AID 2283385; active = hit-call score of the fitted dose curve at least 0.9, where 1 is the maximum)
How it was run: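 Gain in fluorescent complementation signal over DMSO, measured 8 hours after chemical dosing of human kidney HEK293T cells, indicated enhanced Nurr1–RXRα association.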

[7] = molecular target: Retinoic acid receptor RXR-alpha (Homo sapiens) (UniProt P19793); test: OT_NURR1_NURR1RXRa_1440: Odyssey Thera (OT) 24-hour HEK293T Protein Complementation Assay for Nurr1/retinoid X receptor (RXR) (AID 2283386; active = hit-call score of the fitted dose curve at least 0.9, where 1 is the maximum)
How it was run: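 Cell-based binding reporter: HEK293T cells, 24 h exposure, fluorescence-detected fragment complementation, DMSO as baseline.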

[8] = molecular target: Bile acid receptor (Homo sapiens) (UniProt Q96RI1); test: OT_FXR_FXRSRC1_1440: Odyssey Thera (OT) 24-hour HEK293T Protein-Complementation Assay for Farnesoid X receptor/SRC-1 Co-activator (AID 2283384; active = hit-call score of the fitted dose curve at least 0.9, where 1 is the maximum)
How it was run: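 Single endpoint, analysed for increased fluorescence against DMSO controls. HEK293T cells carrying FXR and SRC-1 linked to complementary reporter halves were exposed to chemicals for 24 h before reading.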

[9] = CEETOX_H295R_11DCORT: CeeTox H295R High-throughput Steroidogenesis Assay for 11-Deoxycortisol (11DCORT) (AID 2283432); conditions: actives raise or lower the signal;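 for AC50: human adrenal H295R cells prestimulated with 10 µM forskolin for 48 h; 11-deoxycortisol secreted into the medium measured by LC-MS/MS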
How it was run: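 Adrenal carcinoma line H295R, run per OECD 456 with minor changes, was forskolin-stimulated (10 uM, 48 h) before a 48 h chemical exposure at 0.1% DMSO. Secreted 11-deoxycortisol was quantified by HPLC-MS/MS.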

[10] = CEETOX_H295R_OHPREG: CeeTox H295R High-throughput Steroidogenesis Assay for OH-Pregnenolone (OHPREG) (AID 2283434); conditions: actives raise or lower the signal
How it was run: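 Readout: HPLC-MS/MS of 17alpha-hydroxypregnenolone in medium after 48 h chemical exposure of H295R cells pretreated with forskolin. Values fitted bidirectionally relative to DMSO; chemicals reducing viability to 20–70% were retested after 10-fold dilution.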

[11] = CEETOX_H295R_OHPROG: CeeTox H295R High-throughput Steroidogenesis Assay for OH-Progesterone (OHPROG) (AID 2283435); conditions: actives raise or lower the signal;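 for AC50: human adrenal H295R cells primed 48 h with 10 µM forskolin; 17alpha-hydroxyprogesterone secreted into medium measured by HPLC-MS/MS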
How it was run: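 Human adrenocortical H295R cells, passage 10 or lower, were treated with chemical for 48 h after forskolin priming, and hormone output in the medium was quantified by LC-MS/MS.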

[12] = CEETOX_H295R_ANDR: CeeTox H295R High-throughput Steroidogenesis Assay for Androstenedione (ANDR) (AID 2283436); conditions: actives raise or lower the signal;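 note: human H295R adrenal cells exposed for 48 h with androstenedione measured in medium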
How it was run: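 Steroidogenesis in H295R adrenal cells after 48 h dosing; androstenedione quantified by LC-MS/MS, with DMSO as negative control and baseline for bidirectional curve fitting.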

[13] = CEETOX_H295R_CORTIC: CeeTox H295R High-throughput Steroidogenesis Assay for Corticosterone (CORTIC) (AID 2283437); conditions: actives raise or lower the signal;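 note: corticosterone secreted into medium quantified by mass spectrometry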;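 for AC50: human H295R adrenal cells prestimulated with forskolin before chemical exposure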
How it was run: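 Steps: seed H295R, adhere overnight; 10 uM forskolin 48 h; replace with chemical (0.1% DMSO) 48 h; extract medium with MTBE; quantify corticosterone by HPLC-MS/MS; score bidirectionally vs DMSO.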

[14] = CEETOX_H295R_CORTISOL: CeeTox H295R High-throughput Steroidogenesis Assay for Cortisol (AID 2283438); conditions: actives raise or lower the signal;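 note: cortisol secreted into medium quantified by LC-MS/MS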
How it was run: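 Steroidogenesis in H295R, per modified OECD 456: 48 h forskolin (10 uM), then 48 h exposure, 0.1% DMSO. Cortisol by extraction and tandem MS; viability by MTT (570/650 nm); cytotoxic chemicals diluted and re-tested.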

[15] = CEETOX_H295R_DOC: CeeTox H295R High-throughput Steroidogenesis Assay for DOC (AID 2283439); conditions: actives raise or lower the signal
How it was run: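 H295R, fsk 10 uM ×48 h pre, cmpd ×48 h (0.1% DMSO). Media → MTBE extr. → LC-MS/MS, DOC. Bidirectional fit vs DMSO; MTT viability same wells, re-test diluted if <70%.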

[16] = CEETOX_H295R_ESTRADIOL: CeeTox H295R High-throughput Steroidogenesis Assay for Estradiol (AID 2283440); conditions: actives raise or lower the signal;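 note: estradiol secreted into medium quantified by LC-MS/MS after dansyl derivatisation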
How it was run: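 H295R adrenocortical cells were prestimulated with 10 uM forskolin for 48 h, then exposed to test chemical in 0.1% DMSO for 48 h. Medium estradiol was extracted with MTBE, dansyl-derivatized and quantified by HPLC-MS/MS; bidirectional fit versus DMSO.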

[17] = CEETOX_H295R_ESTRONE: CeeTox H295R High-throughput Steroidogenesis Assay for Estrone (AID 2283441); conditions: actives raise or lower the signal;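 note: estrone secreted into medium measured by LC-MS/MS after dansyl derivatization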
How it was run: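 Forskolin-stimulated H295R cells are treated 48 h with chemical, and estrone in the medium is measured by LC-MS/MS. Activity is fitted in both directions relative to DMSO controls, with chemicals diluted until MTT viability reaches at least 70%.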

Measured: AC50

Chain of Peroxisome proliferator-activated receptor gamma (Homo sapiens) (P37231 whole entry, looked up, the tested form may be a part): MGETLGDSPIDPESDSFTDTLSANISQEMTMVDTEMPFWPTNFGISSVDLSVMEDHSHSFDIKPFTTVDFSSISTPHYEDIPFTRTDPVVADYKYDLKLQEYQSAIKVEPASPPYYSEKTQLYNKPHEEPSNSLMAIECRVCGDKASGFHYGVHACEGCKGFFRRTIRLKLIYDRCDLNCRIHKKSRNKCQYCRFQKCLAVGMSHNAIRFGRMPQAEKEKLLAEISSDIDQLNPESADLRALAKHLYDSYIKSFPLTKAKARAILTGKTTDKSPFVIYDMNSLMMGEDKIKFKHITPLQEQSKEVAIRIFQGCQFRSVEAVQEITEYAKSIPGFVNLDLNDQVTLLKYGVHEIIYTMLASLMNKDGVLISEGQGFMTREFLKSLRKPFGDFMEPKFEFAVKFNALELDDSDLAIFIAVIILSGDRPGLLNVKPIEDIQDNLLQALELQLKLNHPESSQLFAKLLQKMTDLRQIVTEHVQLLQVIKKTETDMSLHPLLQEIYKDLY
Chain of Retinoic acid receptor RXR-alpha (Homo sapiens) (P19793 whole entry, looked up, the tested form may be a part): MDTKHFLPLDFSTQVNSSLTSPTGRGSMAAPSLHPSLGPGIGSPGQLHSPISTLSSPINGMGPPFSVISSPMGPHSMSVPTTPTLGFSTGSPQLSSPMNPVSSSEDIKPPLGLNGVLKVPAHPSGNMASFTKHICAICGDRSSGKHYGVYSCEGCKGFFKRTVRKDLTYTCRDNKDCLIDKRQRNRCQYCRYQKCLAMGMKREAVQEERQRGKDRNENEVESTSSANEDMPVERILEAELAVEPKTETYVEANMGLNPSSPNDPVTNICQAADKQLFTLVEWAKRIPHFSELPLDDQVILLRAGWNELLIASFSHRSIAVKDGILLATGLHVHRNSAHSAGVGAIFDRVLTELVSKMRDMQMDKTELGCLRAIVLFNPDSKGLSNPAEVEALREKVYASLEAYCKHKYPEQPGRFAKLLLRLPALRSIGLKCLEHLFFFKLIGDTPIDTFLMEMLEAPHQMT
Chain of Bile acid receptor (Homo sapiens) (Q96RI1 whole entry, looked up): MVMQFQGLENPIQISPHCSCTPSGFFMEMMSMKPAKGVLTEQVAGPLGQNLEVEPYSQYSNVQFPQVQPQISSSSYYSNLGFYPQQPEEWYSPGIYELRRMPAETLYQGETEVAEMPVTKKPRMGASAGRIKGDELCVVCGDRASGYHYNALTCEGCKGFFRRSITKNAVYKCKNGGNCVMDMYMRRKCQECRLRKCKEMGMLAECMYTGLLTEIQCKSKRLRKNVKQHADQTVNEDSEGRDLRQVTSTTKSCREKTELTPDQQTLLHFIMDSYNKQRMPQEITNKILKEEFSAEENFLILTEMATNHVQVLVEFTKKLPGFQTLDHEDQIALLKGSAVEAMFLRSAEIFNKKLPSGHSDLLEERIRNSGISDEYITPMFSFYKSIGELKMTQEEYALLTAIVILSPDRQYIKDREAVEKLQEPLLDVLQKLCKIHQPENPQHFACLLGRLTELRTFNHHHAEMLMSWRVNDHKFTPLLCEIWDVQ
Chain of Estrogen receptor (Homo sapiens) (P03372 whole entry, looked up): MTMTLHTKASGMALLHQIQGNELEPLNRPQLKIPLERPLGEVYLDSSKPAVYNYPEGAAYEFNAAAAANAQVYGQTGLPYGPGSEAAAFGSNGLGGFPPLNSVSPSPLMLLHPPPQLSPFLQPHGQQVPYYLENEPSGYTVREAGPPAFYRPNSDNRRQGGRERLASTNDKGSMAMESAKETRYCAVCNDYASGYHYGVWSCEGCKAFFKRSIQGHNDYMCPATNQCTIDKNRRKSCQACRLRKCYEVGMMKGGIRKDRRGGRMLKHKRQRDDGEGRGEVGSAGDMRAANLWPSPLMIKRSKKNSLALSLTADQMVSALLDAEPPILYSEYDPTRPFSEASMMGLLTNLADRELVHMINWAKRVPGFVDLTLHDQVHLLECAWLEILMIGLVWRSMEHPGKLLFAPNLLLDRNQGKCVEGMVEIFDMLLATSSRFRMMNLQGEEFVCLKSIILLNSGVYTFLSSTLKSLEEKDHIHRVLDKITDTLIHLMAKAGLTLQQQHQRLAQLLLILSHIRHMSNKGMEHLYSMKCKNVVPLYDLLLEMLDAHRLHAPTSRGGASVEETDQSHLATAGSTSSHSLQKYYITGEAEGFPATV

CCCCCCCCO[C@@H]1O[C@H](CO)[C@@H](O)[C@H](O)[C@H]1O
inactive: [1] | [2] | [3] | [4] | [5]

CCCCCCCC/C=C\CCCCCCCC(=O)OCCO
inactive: [1] | [2] | [4] | [5]
active: [6] 38.4 µM | [7] 38.7 µM

O=C(C(Cl)Cl)N1CCOC12CCCCC2
inactive: [1] | [2] | [3] | [8] | [6] | [7] | [5]

Cc1ccc(C(C)(C)C)cc1
inactive: [1] | [2] | [6] | [7] | [4] | [5]

CO[Si](OC)(OC)c1ccccc1
inactive: [1] | [2] | [6] | [7] | [5]

CO[Si](CCC1CCC2OC2C1)(OC)OC (stereo not given)
inactive: [9] | [10] | [11] | [12] | [13] | [14] | [15]

CCCCCCCOC(=O)CCC
inactive: [1] | [2] | [6] | [7] | [5]

C1CN(SSN2CCOCC2)CCO1
inactive: [1] | [2] | [5]

CC1=CC[C@H]2C[C@@H]1C2(C)C
inactive: [7] | [5]
active: [1] 93.4 µM | [2] 93.6 µM

C=C1C2CCC(C2)C1(C)C (stereo not given)
inactive: [1] | [2] | [4] | [5]

CC(CC=O)CCCC(C)(C)O (stereo not given)
inactive: [1] | [2] | [6] | [7] | [5]

OC1CCCC1
inactive: [1] | [2] | [7] | [4] | [5]

Cc1ccc(C(C)c2ccc(C)c(C)c2)cc1C
active: [6] 83.5 µM | [7] 76.4 µM | [10] 42.5 µM | [11] 31.9 µM
not listed: [3] | [4] | [8] | [12]
inactive: all other assays above

CCO[Si](C)(OCC)OCC
inactive: [1] | [2] | [7]

O=S(=O)(O)c1ccccc1C=Cc1ccc(-c2ccc(C=Cc3ccccc3S(=O)(=O)O)cc2)cc1
inactive: [1] | [6] | [5]
active: [7] 66.8 µM

CCCCCCC1(C)CCC(=O)O1 (stereo not given)
inactive: [1] | [2] | [5]

CCCCCCCCCCOS(=O)(=O)O
inactive: [1] | [2] | [6] | [5]

CCCCNc1ccc(NCCCC)c2c1C(=O)c1ccccc1C2=O
active: [11] 0.164 µM
inactive: [9] | [10] | [12] | [13] | [14] | [15] | [16] | [17]

COc1ccc2nc(N)sc2c1
inactive: [9] | [10] | [12] | [13] | [14] | [15] | [16] | [17]
active: [11] 7.33 µM

CC1=NN(c2cc(S(=O)(=O)O)ccc2Cl)C(=O)C1N=Nc1ccccc1 (stereo not given)
inactive: [1] | [2] | [5]

O=C(C=Cc1ccccc1)OCc1ccccc1
active: [10] 50 µM | [11] 50 µM | [13] 36.2 µM
not listed: [3] | [4] | [7] | [8] | [12]
inactive: all other assays above

C1=CCCC1
inactive: [9] | [12] | [13] | [14] | [15]

O=C(Nc1ccccc1SSc1ccccc1NC(=O)c1ccccc1)c1ccccc1
inactive: [9] | [10] | [11] | [13] | [14] | [15] | [16] | [17]

Cc1ccc(N/N=c2\c(=O)cc/c(=N/Nc3ccc(S(=O)(=O)O)cc3)c2=O)c(C)c1
inactive: [1] | [2] | [4] | [5]

O=C(c1ccccc1)C1CCC1
inactive: [1] | [2] | [6] | [5]

OC1CCCCCCCCCCC1
inactive: [1] | [2] | [7] | [5]

CCOC(=O)Cc1cccc2ccccc12
active: [9] 34.3 µM | [10] 61.3 µM | [11] 40.1 µM | [15] 30.8 µM
not listed: [3] | [4] | [8] | [12]
inactive: all other assays above

O=C(OCC1CCC2OC2C1)C1CCC2OC2C1 (stereo not given)
inactive: [1] | [2] | [6] | [7] | [5]

Cc1cc(C)c(C(=O)O)c(C)c1
active: [1] 93 µM | [2] 94.2 µM
inactive: [7] | [4] | [5]

C1=Cc2ccccc2C1
inactive: [1] | [2] | [7] | [4] | [5]

O=C1CCCC1
inactive: [2] | [7] | [5]
active: [1] 48.4 µM

c1c[nH]cn1
inactive: [1] | [2] | [5]

C=COCCCC
inactive: [9] | [10] | [11] | [12] | [13] | [14] | [15] | [16] | [17]

C=C[Si](C)(C)O[Si](C)(C)C=C
inactive: [1] | [2] | [6] | [7] | [5]

COCc1c(C(C)C)nc(C(C)C)c(/C=C/[C@@H](O)C[C@@H](O)CC(=O)O)c1-c1ccc(F)cc1
inactive: [14] | [16] | [17]
active: [9] 0.0173 µM | [10] 0.00141 µM | [11] 0.0173 µM | [12] 0.0224 µM | [13] 0.0139 µM | [15] 0.0107 µM

CCCCC(CC)CCC(CC(C)C)OS(=O)(=O)O (stereo not given)
inactive: [1] | [2] | [6] | [7] | [5]

Source: PubChem BioAssay (EPA / NIEHS)
